Experimental data taken from PubChem BioAssay (NCATS).
Inconclusive results are not listed. Values without a mark were called inactive. Active and inactive are the calls of the source. Calls follow the shape of the full dose curve. Square brackets hold non-standard residues; d marks the D form. Peptide text beside a SMILES is read from it.

Experiment: Cytotoxicity counterscreen for inhibitors of SARS-CoV-2 cell entry (AID 1645845); also: nearly all actives have a fitted effect of over 50% in size
Details: cell viability (SARS-CoV-2 entry assay cells); series mostly up to 57.1 µM; activity change, negative = cytotoxicity: at the top concentration
Method in brief: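 Counterscreen run in the same HEK293-ACE2 line as the pseudotyped-particle entry assay, without particles. Viability after 48 h at 37 C was read as ATP luminescence, scaled between cell-containing and cell-free wells.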
% is scaled to controls: 0 for no effect and ±100 for the full control effect; potency is read from the fitted curve at half-maximal effect.

Q: For `CN(C)Cc1ccc(S(=O)(=O)n2ccc(/C=C/C(=O)NO)c2)cc1`, which Potency is on record?
A: 31.6 µM (active)

Q: With `FC(F)(F)c1ccc(CNc2ccc(Cc3c[nH]c4ncc(Cl)cc34)cn2)cn1` as the molecule, how does the “activity change, negative = cytotoxicity” value read?
A: -5.07%

Q: For `COc1ccc(-c2oc3c(CC=C(C)C)c(OC4O[C@H](CO)[C@@H](O)[C@H](O)[C@H]4O)cc(O)c3c(=O)c2OC2O[C@@H](C)[C@H](O)[C@@H](O)[C@H]2O)cc1` (stereo not given in full), which “outcome” value is on record?
A: inactive

Q: For `NC(=O)c1cc(F)cc2c1C(=O)N(C1CCN(C3CCC(F)(F)CC3)CC1)C2`, which “outcome” value is on record?
A: inactive

Q: For `COc1ccnc2[nH]cc(C(=O)C(=O)N3CCN(C(=O)c4ccccc4)C[C@H]3C)c12`, which “activity change, negative = cytotoxicity” value is on record?
A: -18.5%

Q: With `C[C@H](CCC(=O)O)[C@H]1CC[C@H]2[C@@H]3[C@@H](O)C[C@@H]4C[C@H](O)CC[C@]4(C)[C@H]3CC[C@]12C` as the molecule, how does the “outcome” value read?
A: inactive

Q: For `O=C1S/C(=C\c2ccc(OCc3cccc(B(O)O)c3)cc2)C(=O)N1Cc1ccc(F)cc1`, which “activity change, negative = cytotoxicity” value is on record?
A: -6.45%

Q: Which “activity change, negative = cytotoxicity” value does the source give for `COc1ccc([C@@H]2CC(=O)c3c(O)cc(O[C@@H]4O[C@H](CO[C@@H]5O[C@@H](C)[C@H](O)[C@@H](O)[C@H]5O)[C@@H](O)[C@H](O)[C@H]4O)cc3O2)cc1O` here?
A: -3.14%

Q: For `Cc1nc(NC(=O)N2CCCC2C(N)=O)sc1-c1ccnc(C(C)(C)C(F)(F)F)c1` (stereo not given), which “activity change, negative = cytotoxicity” value is on record?
A: -13%

Q: For `CCOCOC[C@H](C[C@H](C)C(=O)NO)NC(=O)c1ccc(Oc2ccccc2)cc1`, which “activity change, negative = cytotoxicity” value is on record?
A: -23%

Q: Which “outcome” value does the source give for `CC(C)C[C@@H]1NC(=O)[C@@H](C(C)C)NC(=O)[C@@H]2CCCN2C(=O)[C@@H](CC(=O)O)NC(=O)[C@@H](Cc2c[nH]c3ccccc23)NC1=O` (cyclo(L[dW][dD]P[dV])) here?
A: inactive

Q: Which “activity change, negative = cytotoxicity” value does the source give for `O=C(O)[C@H](CC(=O)N1C[C@H]2CCCC[C@H]2C1)Cc1ccccc1` here?
A: 1.9%

Q: With `Cc1ccc(NC(=O)c2ccc(CN3CCNCC3)cc2)cc1Nc1nccc(-c2cccnc2)n1` as the molecule, how does the Potency read?
A: 25.1 µM (active)

Q: With `COC(=O)C1=C(C)NC(c2ncc(F)cc2F)=N[C@@H]1c1ccc(F)cc1Cl` as the molecule, how does the “outcome” value read?
A: inactive

Q: Which “outcome” value does the source give for `C=CCN1C[C@H](C(=O)N(CCCN(C)C)C(=O)NCC)CC2c3cccc4[nH]cc(c34)C[C@H]21` (stereo not given in full) here?
A: inactive

Q: With `c1ccc(CNCc2ccc(CN3CCCNCCNCCCNCC3)cc2)nc1` as the molecule, how does the “activity change, negative = cytotoxicity” value read?
A: 4.7%

Q: With `Cc1cc(Nc2cc(N)ncn2)c(=O)n2c1C(=O)NC21CCCCC1` as the molecule, how does the “outcome” value read?
A: inactive [at 27.1 µM]

Q: With `CC1(C)CC[C@]2(C(=O)O)CC[C@]3(C)C(=CC[C@@H]4[C@@]5(C)C[C@@H](O)[C@H](O)C(C)(C)[C@@H]5CC[C@]43C)[C@@H]2C1` as the molecule, how does the “outcome” value read?
A: inactive

Q: With `CC(C)n1c(=O)cc(N[C@@H](C)c2ccccc2)[nH]c1=O` as the molecule, how does the “activity change, negative = cytotoxicity” value read?
A: -15.2%

Q: With `O=c1c(-c2ccc(O)cc2)coc2cc(O[C@@H]3O[C@H](CO)[C@@H](O)[C@H](O)[C@H]3O)ccc12` as the molecule, how does the “activity change, negative = cytotoxicity” value read?
A: -1.35%

Q: For `CCN(c1cc(-c2ccc(CN3CCOCC3)cc2)cc(C(=O)NCc2c(C)cc(C)[nH]c2=O)c1C)C1CCOCC1`, which “activity change, negative = cytotoxicity” value is on record?
A: -17.8%

Q: Which Potency does the source give for `C=CC(=O)Nc1ccc2ncnc(Nc3cccc(Br)c3)c2c1` here?
A: 14.1 µM (active)

Q: Which “activity change, negative = cytotoxicity” value does the source give for `CC(=O)Nc1ccc(C(=O)NC(C)(C)C)cc1` here?
A: -3.09%

Q: With `COc1cccc(OCCCN)c1-c1cc(Nc2cnc(C#N)cn2)n[nH]1` as the molecule, how does the “activity change, negative = cytotoxicity” value read?
A: -1.77%

Q: For `NCc1ccc(OCCCc2sc(-c3ccc4c(c3)/C(=N/Nc3nc5ccccc5s3)CCC4)nc2C(=O)O)cc1`, which “activity change, negative = cytotoxicity” value is on record?
A: -2.63%

Q: For `CNc1nc(Nc2cnn([C@H]3CCN(C4COC4)C[C@@H]3F)c2Cl)ncc1C(F)(F)F`, which “outcome” value is on record?
A: inactive

Q: Which Potency does the source give for `Cc1c[nH]c2nc(Nc3ccc(N4CCN(C)CC4)c(F)c3)nc(-c3cccc(CC#N)c3)c12` here?
A: 8.91 µM (active)

Q: Which “activity change, negative = cytotoxicity” value does the source give for `C[C@]1(C(=O)N(CCCC(=O)O)Cc2cccc(Cl)c2)CCN1C(=O)c1csc2ccccc12` here?
A: -2.68%

Q: Which “activity change, negative = cytotoxicity” value does the source give for `CCOC(=O)N[C@@H]1CC[C@@H]2[C@@H](C1)C[C@H]1C(=O)O[C@H](C)[C@H]1[C@H]2/C=C/c1ccc(-c2cccc(F)c2)cn1` here?
A: 0.268%

Q: For `CCc1c(C(=O)NNC(=O)[C@@H](O)c2cc(F)cc(F)c2)ccc(O)c1C`, which “activity change, negative = cytotoxicity” value is on record?
A: -3.63%

Q: For `COc1cc(C)[nH]c(=O)c1CN1CCc2c(Cl)cc([C@H](OC)C3COC3)c(Cl)c2C1=O`, which “activity change, negative = cytotoxicity” value is on record?
A: -11.1%

Q: Which “outcome” value does the source give for `CC(C)(CNC(=O)c1cccc(-c2noc(C(F)(F)F)n2)c1)c1coc(-c2ccccc2)n1` here?
A: inactive

Q: With `Nc1nc(OC(c2ccc(-c3cccc(F)c3)cc2)C(F)(F)F)cc(-c2ccc(C[C@@H](N)C(=O)O)cc2)n1` (stereo not given in full) as the molecule, how does the “outcome” value read?
A: inactive

Q: For `NC(CC1c2ccccc2Oc2ccccc21)(C(=O)O)C1CC1C(=O)O` (stereo not given), which “outcome” value is on record?
A: inactive

Q: With `O=C(N[C@H]1CCC[C@H](CO)C1)C1CCN(c2nc3cc(Cl)c(-c4ccc(Cl)cc4)cc3o2)CC1` as the molecule, how does the “outcome” value read?
A: inactive

Q: With `C[C@]12CC[C@H](O)CC1=CC[C@@H]1[C@@H]2CC[C@]2(C)C(c3cccnc3)=CC[C@@H]12` as the molecule, how does the “outcome” value read?
A: inactive [at 27.1 µM]

Q: Which “activity change, negative = cytotoxicity” value does the source give for `CCS(=O)(=O)c1ccc2oc(-c3ccc4ccccc4c3)nc2c1` here?
A: 1.83%

Q: For `COc1cc2ncnc(Nc3cccc(Cl)c3F)c2cc1OC(=O)N1CCN(C)C[C@H]1C`, which “activity change, negative = cytotoxicity” value is on record?
A: -4.7%

Q: With `COc1c(Nc2ncc(Cl)c(N[C@H]3[C@H](C(N)=O)[C@@H]4C=C[C@@H]3C4)n2)ccc2c1CCC(N1CCOCC1)CC2` (stereo not given in full) as the molecule, how does the “outcome” value read?
A: inactive

Q: For `CCC(=O)O[C@]1(C(=O)CO)CC[C@H]2[C@@H]3CCC4=CC(=O)CC[C@]4(C)[C@H]3CC[C@@]21C`, which “activity change, negative = cytotoxicity” value is on record?
A: -2.69%
